T cruzi growth-1 – T. cruzi proliferation inhibition | T. cruzi beta-gal in NIH3T3, GalScreen luminescence, 90 h | inhibition, % at 8.34 µM | actives 5.9% (n = 77,000) | AID 624255;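 active = mean inhibition above about 93%, with at least 55% of replicates each passing it, limit read from the data, passing the limit was not always enough; inconclusive = only one of those two conditions holds; inactive = neither condition holds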
C diff growth – blocks growth of Clostridium difficile; Clostridium difficile clinical isolate growth, OD600, 24 h; hits give low values; actives 0.25% (n = 86,000); growth activity, negative = inhibition, % at 16 µg/mL (by protocol);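 active = mean growth activity at or below -80% and every replicate also at or below -80%; inconclusive = mean at or below -80% but some replicate above -80%; inactive = mean growth activity above -80%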;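 also: 0% = DMSO wells and -100% = levofloxacin 16 µg/mL wells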
Pf Dd2 inh – inhibitors of Plasmodium falciparum Dd2 growth; AID 1159554; P. falciparum Dd2 growth, SYBR Green, 72 h; hits give low values; actives 2.3% (n = 94,000); activity change, % at 10 µM; in the data active = activity change below about -80%; inconclusive = no clear call, values can overlap the other calls
T cruzi growth-2 – Trypanosoma cruzi proliferation inhibition | shares compounds with T cruzi growth-1 | T. cruzi beta-gal in NIH3T3, GalScreen luminescence, 90 h | actives 72% (n = 5,600) | inhibition, % at 8.35 µM;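 active = mean replicate inhibition above about 95% and at least 55% of replicates individually reaching it, limit read from the data; inconclusive = only one of the two criteria is met; inactive = neither criterion is met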
T cruzi growth-3 – inhibitors of T. cruzi proliferation | shares compounds with T cruzi growth-1 | T. cruzi beta-gal in NIH3T3, GalScreen luminescence, 90 h | inhibition, % at 2.09 µM | actives 21% (n = 5,600) | AID 651740;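 active = mean inhibition above about 95%, with at least 55% of replicates also reaching it, limit read from the data; inconclusive = meets just one of the two conditions; inactive = meets neither condition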;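 also: plate controls were neutral control median for no effect and positive control median for full effect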
3T3 cytotox – cytotoxicity in mouse NIH/3T3 fibroblasts | shares compounds with T cruzi growth-1 | NIH/3T3 viability, CellTiter-Glo ATP luminescence, 90 h | cytotoxicity (signal decrease), % at 8.35 µM | actives 14% (n = 5,600) | AID 651742;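 active = mean signal decrease across replicates above about 35% based on untreated-well scatter, with enough replicates individually passing, limit read from the data; inconclusive = no rule stated though some were filed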;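 also: 0% = median of neutral control wells and 100% = median of positive control wells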
NIH3T3 tox 2 – cytotoxicity in mouse NIH/3T3 fibroblasts. shares compounds with T cruzi growth-1. NIH/3T3 viability, CellTiter-Glo ATP luminescence, 90 h. inhibition, % at 24.9 µM. actives 56% (n = 5,600). AID 651744;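 active = mean loss of cell viability signal at or above a set limit, and enough replicates individually reaching it; inconclusive = meets only the mean limit or only the replicate share; inactive = meets neither condition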;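 also: 0% = median of neutral control wells and 100% = median of positive control wells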
* marks the source's active call; other numbers are inactive results; ? = inconclusive; · = not tested or not shown. Rows were chosen to be rich in hits. Some 6.7% of all compounds tested hit in one or more screens of this group.

SMILES	T cruzi growth-1	C diff growth	Pf Dd2 inh	T cruzi growth-2	T cruzi growth-3	3T3 cytotox	NIH3T3 tox 2
CO[C@H]1CN(C)C(=O)c2cc(NS(C)(=O)=O)ccc2OC[C@@H](C)N(Cc2ccccn2)C[C@@H]1C	-1.8	·	·	·	·	·	·
CNC[C@@H]1Oc2ccc(NC(=O)Nc3ccccc3)cc2CC(=O)N([C@@H](C)CO)C[C@H]1C	18.7	-4.0	12.2	·	·	·	·
COc1ccc2c3c([nH]c2c1)[C@@H](CO)N(C(=O)NC(C)C)CC31CCN(Cc2ccccc2)CC1	·	2.4	-66.5	·	·	·	·
C[C@@H]1CCCCO[C@@H](CN(C)CC2CC2)[C@H](C)CN([C@@H](C)CO)C(=O)c2cc(NS(=O)(=O)c3ccc(Cl)cc3)ccc2O1	72.9	-2.8	-76.0	·	·	·	·
C[C@@H]1CCCCO[C@H](CN(C)C)[C@@H](C)CN([C@@H](C)CO)C(=O)c2cc(NC(=O)c3ccccc3)ccc2O1	26.5	-0.5	7.8	·	·	·	·
C[C@@H]1CN([C@@H](C)CO)C(=O)c2cc(C#CC3(O)CCCC3)cnc2O[C@@H]1CN(C)C	1.0	-3.9	50.8	·	·	·	·
O=C(CN1CCOCC1)NCC[C@@H]1CC[C@H](NC(=O)Nc2ccc(Cl)cc2)[C@@H](CO)O1	56.7	-1.3	4.7	·	·	·	·
C[C@H](NC(=O)[C@H]1[C@H](CO)[C@H]2Cn3c(cccc3=O)[C@H]2N1C(=O)C1CC1)c1ccccc1	4.7	0.1	2.1	·	·	·	·
O=C(NC[C@@H]1CC[C@@H]2[C@@H](CN2S(=O)(=O)c2ccccc2[N+](=O)[O-])O1)Nc1ccccc1	·	1.5	-38.4	·	·	·	·
C[C@@H]1CN([C@@H](C)CO)C(=O)Cc2cc(NS(=O)(=O)c3ccc(Cl)cc3)ccc2O[C@H]1CN(C)Cc1ccc(C(=O)Nc2ccccc2N)cc1	94.2	4.8	-53.7	·	·	·	·
COc1ccc(-c2ccc3c(c2)[C@@H]2[C@@H](CCN2C(=O)C2CCOCC2)[C@H](CO)N3C)cc1	7.3	6.4	-22.8	·	·	·	·
C[C@@H]1CN([C@H](C)CO)C(=O)c2c(c3ccccc3n2C)-c2ccccc2CO[C@@H]1CN(C)Cc1cccnc1	111.5*	-0.8	?	108.8*	53.2	0.6	51.2*
O=C(Nc1ccc2c(c1)[C@H]1C[C@H](CC(=O)N3CCOCC3)O[C@@H](CO)[C@H]1O2)Nc1ccccc1F	37.8	-6.9	26.0	·	·	·	·
CCNC(=O)C[C@H]1CC[C@@H]2[C@H](COc3ccc(NC(=O)Nc4cccc(OC)c4)cc3C(=O)N2C)O1	17.7	-2.8	-7.6	·	·	·	·
COc1ccc(S(=O)(=O)N(C)C[C@H]2OCCCC[C@H](C)Oc3ccc(NS(=O)(=O)c4ccc(C)cc4)cc3C(=O)N([C@@H](C)CO)C[C@@H]2C)cc1	?	2.5	-68.3	100.7*	77.7	6.6	-1.8
Cc1ccc(S(=O)(=O)Nc2ccc3c(c2)C(=O)N([C@@H](C)CO)C[C@H](C)[C@H](CN(C)C(=O)Nc2ccc4c(c2)OCO4)O3)cc1	18.8	·	6.8	·	·	·	·
COc1cccc(S(=O)(=O)N(C)C[C@@H]2Oc3ncc(-c4cccc(C(=O)N(C)C)c4)cc3C(=O)N([C@@H](C)CO)C[C@H]2C)c1	7.9	-3.5	-65.5	·	·	·	·
C[C@@H](O)C#Cc1ccc([C@H]2[C@H]3CN(C(=O)c4ccncc4)CCCCN3[C@H]2CO)cc1	?	-7.4	-5.0	?	-7.0	6.9	12.6
O=C(C[C@H]1C[C@@H]2c3cc(NC(=O)CC4CC4)ccc3O[C@@H]2[C@H](CO)O1)NCc1ccc(-c2ccccc2)cc1	103.7*	0.1	-18.6	111.7*	56.1	10.6	-2.5
COc1cccc(C#Cc2ccc([C@@H]3[C@H]4CN(C(=O)c5ccccc5)CC(=O)N4[C@H]3CO)cc2)c1	·	-4.9	-48.4	·	·	·	·
C[C@@H]1CN([C@@H](C)CO)C(=O)c2cc(N(C)C)ccc2O[C@@H](C)CCCCO[C@@H]1CN(C)C(=O)Cc1ccccc1	43.8	-3.4	-5.7	·	·	·	·
CCCNC(=O)N1C[C@H](C)[C@H](OC)CN(C)C(=O)c2cc(NC(=O)CCC)ccc2OC[C@H]1C	28.3	·	24.2	·	·	·	·
O=C(C[C@@H]1C[C@H]2c3cc(NS(=O)(=O)c4ccc(F)cc4)ccc3O[C@H]2[C@H](CO)O1)N1CCc2ccccc2C1	?	-6.5	-78.5	83.2	26.7	18.1	20.1
COc1ccc(NC(=O)Nc2ccc3c(c2)[C@@H]2C[C@H](CC(=O)NCCc4ccccc4)O[C@@H](CO)[C@@H]2O3)cc1	176.1*	35.8	-16.7	104.7*	?	7.1	10.6
COc1ccc(NC(=O)Nc2ccc3c(c2)C(=O)N([C@@H](C)CO)C[C@H](C)[C@H](CN(C)Cc2ccccc2)OCCCC[C@@H](C)O3)cc1	89.0	7.4	-55.9	·	·	·	·
SMILES	T cruzi growth-1	C diff growth	Pf Dd2 inh	T cruzi growth-2	T cruzi growth-3	3T3 cytotox	NIH3T3 tox 2
COc1ccc(S(=O)(=O)N(C)C[C@H]2Oc3cc(C#CC4CC4)ccc3S(=O)(=O)N([C@H](C)CO)C[C@@H]2C)cc1	105.8*	6.0	-53.6	103.0*	51.6	22.0	49.9*
C[C@H]1CCCCO[C@@H](CN(C)C(=O)Nc2cccc3ccccc23)[C@@H](C)CN([C@@H](C)CO)C(=O)c2cc(NC(=O)Cc3ccccc3)ccc2O1	102.0*	11.7	-91.8*	115.0*	63.1	7.5	8.7
N#C[C@H]1[C@H](c2ccc(-c3ccc(F)cc3)cc2)[C@@H](CO)N1C(=O)Cc1ccccc1	?	2.0	-8.8	98.2*	48.7	39.8*	96.0*
C[C@@H]1CCCCO[C@@H](CN(C)Cc2ccc(Cl)c(Cl)c2)[C@H](C)CN([C@@H](C)CO)C(=O)c2cc(NC(=O)Nc3ccc(F)cc3)ccc2O1	103.6*	·	-52.9	101.4*	117.3*	5.2	17.7
Cc1ccc(S(=O)(=O)N[C@@H]2CC[C@H](CCNC(=O)C3CCC3)O[C@@H]2CO)cc1	·	-1.5	1.6	·	·	·	·
COC(=O)C[C@@H]1CC[C@H]2[C@H](COc3ccc(NC(=O)c4cccc(OC)c4)cc3C(=O)N2C)O1	-14.4	-3.8	-1.4	·	·	·	·
CC(=O)N(C)C[C@H]1Oc2cc(C#CC3CCCCC3)ccc2S(=O)(=O)N([C@@H](C)CO)C[C@@H]1C	?	-14.2	-57.4	107.5*	86.2	-2.5	56.4*
C[C@@H]1CCCCO[C@@H](CN(C)S(=O)(=O)c2cn(C)cn2)[C@H](C)CN([C@@H](C)CO)C(=O)c2cc(NS(=O)(=O)c3cccs3)ccc2O1	17.4	-0.2	18.7	·	·	·	·
CCCC#Cc1ccc([C@@H]2[C@@H](CO)N3CCCCN(Cc4cncnc4)C[C@@H]23)cc1	61.0	-3.6	-9.8	·	·	·	·

Assay outcomes from PubChem BioAssay.
